According to PubChem BioAssay (Tox21):
Inconclusive results are not listed. Entries that show only a call come without a potency. Values without a mark were called inactive. Active and inactive are the calls of the source. Calls follow the shape of the full dose curve.

target: Acetylcholinesterase (Homo sapiens) (UniProt P22303); assay: Acetylcholinesterase (AChE) small molecule antagonists: colormetric cell-based qHTS assay (AID 1347395); settings: SH-SY5Y cells AChE activity, colorimetric (Ellman); series mostly up to 115 µM; also: nearly all actives have a fitted effect of over 30% in size
Sequence (P22303 whole entry, looked up): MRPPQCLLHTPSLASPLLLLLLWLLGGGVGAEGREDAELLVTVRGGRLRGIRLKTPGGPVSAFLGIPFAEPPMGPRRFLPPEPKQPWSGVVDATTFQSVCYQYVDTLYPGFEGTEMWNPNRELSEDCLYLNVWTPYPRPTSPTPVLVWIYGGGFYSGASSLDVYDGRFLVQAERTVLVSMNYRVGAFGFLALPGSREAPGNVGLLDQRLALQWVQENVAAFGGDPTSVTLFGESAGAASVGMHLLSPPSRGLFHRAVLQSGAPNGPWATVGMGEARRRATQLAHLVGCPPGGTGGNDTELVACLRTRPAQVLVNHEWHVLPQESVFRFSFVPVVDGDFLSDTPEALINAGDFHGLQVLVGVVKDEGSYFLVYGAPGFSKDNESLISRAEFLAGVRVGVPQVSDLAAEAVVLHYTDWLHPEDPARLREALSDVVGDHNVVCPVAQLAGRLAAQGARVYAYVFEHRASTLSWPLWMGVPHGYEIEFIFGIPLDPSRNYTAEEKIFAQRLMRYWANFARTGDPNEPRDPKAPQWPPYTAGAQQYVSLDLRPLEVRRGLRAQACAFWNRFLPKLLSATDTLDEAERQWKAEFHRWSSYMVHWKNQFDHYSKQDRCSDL
Procedure, shortened: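 Colorimetric read-out: DTNB detects thiocholine released when cellular AChE in SH-SY5Y cells hydrolyses acetylthiocholine. Cells attached overnight, received compound for 30 min at 37 C, then substrate mix for 90 min at 37 C.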

Q: For C[C@H]1COc2c(C3(N)CC3)c(F)cc3c(=O)c(C(=O)O)cn1c23, which Potency is on record?
A: Its Potency is “inactive”.

Q: CC(C)(Oc1ccc(C2CC2(Cl)Cl)cc1)C(=O)O (stereo not given) was tested. Which Potency did it give?
A: The Potency was “inactive”.

Q: How did the Potency turn out when Cc1ccc(Cl)c(N)c1Cl was run?
A: The Potency was “inactive”.

Q: For C1CN(CCOCCN2CCOCC2)CCO1, which Potency is on record?
A: The Potency was “inactive”.

Q: Which Potency does the source give for O=C1NC(c2ccccc2)(c2ccccc2)C(=O)N1COP(=O)(O)O here?
A: Its Potency is “inactive”.

Q: For OC/C(Br)=C(\Br)CO, which Potency is on record?
A: The Potency was “inactive”.

Q: With CC(C)CCOC(=O)c1ccccc1 as the compound, how does the Potency read?
A: Its Potency is “inactive”.

Q: COc1cc(C)cc(O)c1 was tested. Which Potency did it give?
A: The Potency was “inactive”.

Q: How did the Potency turn out when CC/C=C\C/C=C\C/C=C\CCCCCCCC(=O)O was run?
A: Its Potency is “inactive”.

Q: With C=C1C2CCC(C2)C1(C)C (stereo not given) as the compound, how does the Potency read?
A: The Potency was “inactive”.

Q: With c1ccc2c(c1)[nH]c1ccccc12 as the compound, how does the Potency read?
A: Its Potency is “inactive”.

Q: Which Potency does the source give for CC(C)C[C@H](NC(=O)[C@H](CCc1ccccc1)NC(=O)CN1CCOCC1)C(=O)N[C@@H](Cc1ccccc1)C(=O)N[C@@H](CC(C)C)C(=O)[C@@]1(C)CO1 here?
A: The Potency was “inactive”.

Q: Which Potency does the source give for COc1ccc(-n2nc(CCC(=O)N(C)O)cc2-c2ccc(Cl)cc2)cc1 here?
A: Its Potency is “inactive”.

Q: Clc1cccc(Cl)n1 was tested. Which Potency did it give?
A: Its Potency is “inactive”.

Q: For Cc1ccc(S(=O)(=O)N=C=O)cc1, which Potency is on record?
A: Its Potency is “inactive”.

Q: Which Potency does the source give for CCCSSCCC here?
A: The Potency was “inactive”.

Q: With CC[C@@H]([C@H](C)O)n1ncn(-c2ccc(N3CCN(c4ccc(OC[C@@H]5CO[C@@](Cn6cncn6)(c6ccc(F)cc6F)C5)cc4)CC3)cc2)c1=O as the compound, how does the Potency read?
A: Its Potency is “inactive”.

Q: With CC(=O)c1sc(C)nc1C as the compound, how does the Potency read?
A: The Potency was “inactive”.

Q: CCN(CCO)c1cccc(C)c1 was tested. Which Potency did it give?
A: Its Potency is “inactive”.

Q: How did the Potency turn out when CCCC(=O)OC was run?
A: The Potency was “inactive”.

Q: For CCN(CC)C(=O)c1ccc(O)c(OC)c1, which Potency is on record?
A: Its Potency is “inactive”.

Q: CCC(C)(CCCC(C)C)OC(C)=O (stereo not given) was tested. Which Potency did it give?
A: The Potency was “inactive”.

Q: For Nc1nc2ccc(OC(F)(F)F)cc2s1, which Potency is on record?
A: Its Potency is “inactive”.

Q: How did the Potency turn out when COc1ccc([C@@H]2Sc3ccccc3N(CCN(C)C)C(=O)[C@@H]2OC(C)=O)cc1 was run?
A: The Potency was “inactive”.

Q: With CC(=O)NS(=O)(=O)c1ccc(N)cc1 as the compound, how does the Potency read?
A: Its Potency is “inactive”.

Q: Oc1ccc(C2(c3ccc(O)c(C4CCCCC4)c3)CCCCC2)cc1C1CCCCC1 was tested. Which Potency did it give?
A: The Potency was “inactive”.

Q: Which activity, negative = inhibition does the source give for NC(N)=NCCC[C@H](N)C(=O)O here?
A: The activity, negative = inhibition was 5.24% [at 10.5 µM].

Q: How did the Potency turn out when CC1(C)C(=O)N(Cl)C(=O)N1Br was run?
A: Its Potency is “inactive”.

Q: With Nc1ccc(O)c(C(=O)O)c1 as the compound, how does the Potency read?
A: Its Potency is “inactive”.

Q: How did the Potency turn out when CC(C)CNCC(C)C was run?
A: Its Potency is “inactive”.

Q: C=CC(=O)OCC(O)COc1ccccc1 (stereo not given) was tested. Which Potency did it give?
A: Its Potency is “inactive”.

Q: For CCCCCOC(=O)COc1cc(N2C(=O)C3=C(CCCC3)C2=O)c(F)cc1Cl, which Potency is on record?
A: Its Potency is “inactive”.

Q: CC(C)(Oc1ccc(Cl)cc1)C(=O)OCCCOC(=O)C(C)(C)Oc1ccc(Cl)cc1 was tested. Which Potency did it give?
A: Its Potency is “inactive”.

Q: How did the Potency turn out when CC(=O)c1ccc(Cl)c(Cl)c1Cl was run?
A: Its Potency is “inactive”.

Q: Which Potency does the source give for CC(C)CCCCCCOC(=O)C1CCCCC1C(=O)OCCCCCCC(C)C (stereo not given) here?
A: The Potency was “inactive”.

Q: COCCOCCOCCO was tested. Which Potency did it give?
A: Its Potency is “inactive”.

Q: How did the Potency turn out when O=C(O)CC(O)C(=O)O (stereo not given) was run?
A: The Potency was “inactive”.

Q: With CC(=O)CCC=C(C)C as the compound, how does the Potency read?
A: Its Potency is “inactive”.

Q: OCc1ccc(Cl)cc1Cl was tested. Which Potency did it give?
A: Its Potency is “inactive”.

Q: For CC(C)c1cccc(C(C)C)c1N1C(=O)c2ccc(O)cc2C1=O, which Potency is on record?
A: Its Potency is “inactive”.
